According to PubChem BioAssay AID1159580 (chemical genetic matrix, 2015):
Hit rate of the full screen: of about 5,500 compounds, about 2,000 (36%) were called active. Inconclusive results (about 18%) are left out. No stated cut-off is given here; in the data, active means normalized growth mostly below about 0.91 (no sharp cut-off); inconclusive means no clear call, values can overlap the other calls; inactive means mostly above about 0.92. This is one part of the list.

Assay: chemical genetic growth profiling, strain panel (AID 1159580);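 further: tested at 20 µM; growth read once vehicle control cultures reached saturation at 30 °C; 1 = growth at the plate median or of vehicle wells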
Conditions: growth OD

Measured: normalized growth

CNC(C)(C)Cc1ccccc1
inactive: S. cerevisiae deletion strains, locus YJR043C, strain POL32, stronger effect = lower value 0.977 | S. cerevisiae deletion strains, locus YJR066W, strain TOR1, stronger effect = lower value 1.01 | S. cerevisiae deletion strains, locus YKL009W, strain mrt4, stronger effect = lower value 0.988 | S. cerevisiae deletion strains, locus YKL068W, stronger effect = lower value 1 | S. cerevisiae deletion strains, locus YKL085W, strain MDH1 (second series), stronger effect = lower value 1.01 | S. cerevisiae deletion strains, locus YKL085W, strain MDH1, stronger effect = lower value 1.01 | S. cerevisiae deletion strains, locus YKL160W, strain elf1, stronger effect = lower value 1.01 | S. cerevisiae deletion strains, locus YKL190W, strain CNB1, stronger effect = lower value 1.01 | S. cerevisiae deletion strains, locus YKR001C, strain vps1, stronger effect = lower value 0.991 | S. cerevisiae deletion strains, locus YKR026C, strain gcn3, stronger effect = lower value 1.02 | S. cerevisiae deletion strains, locus YKR091W, strain srl3, stronger effect = lower value 1 | S. cerevisiae deletion strains, locus YLL001W, strain dnm1, stronger effect = lower value 1.01 | S. cerevisiae deletion strains, locus YLL026W, stronger effect = lower value 1.02 | S. cerevisiae deletion strains, locus YLL041C, strain sdh2, stronger effect = lower value 1.02 | S. cerevisiae deletion strains, locus YLR027C, strain aat2, stronger effect = lower value 1.02 | S. cerevisiae deletion strains, locus YLR039C, strain RIC1, stronger effect = lower value 1.04 | S. cerevisiae deletion strains, locus YLR058C, strain SHM2, stronger effect = lower value 1.01 | S. cerevisiae deletion strains, locus YLR102C, strain apc9, stronger effect = lower value 1.01 | S. cerevisiae deletion strains, locus YLR113W, strain HOG1, stronger effect = lower value 1.06 | S. cerevisiae deletion strains, locus YLR221C, strain rsa3, stronger effect = lower value 1.02 | S. cerevisiae deletion strains, locus YLR258W, strain gsy2, stronger effect = lower value 1.02 | S. cerevisiae deletion strains, locus YLR262C, strain YPT6 (second series), stronger effect = lower value 1 | S. cerevisiae deletion strains, locus YLR262C, strain YPT6, stronger effect = lower value 1.02 | S. cerevisiae deletion strains, locus YLR268W, strain sec22, stronger effect = lower value 1 | S. cerevisiae deletion strains, locus YLR320W, strain mms22, stronger effect = lower value 1.04 | S. cerevisiae deletion strains, locus YLR330W, strain CHS5, stronger effect = lower value 1.01 | S. cerevisiae deletion strains, locus YLR342W, strain FKS1 (second series), stronger effect = lower value 1.08 | S. cerevisiae deletion strains, locus YLR342W, strain FKS1, stronger effect = lower value 1.02 | S. cerevisiae deletion strains, locus YLR357W, strain rsc2, stronger effect = lower value 0.988 | S. cerevisiae deletion strains, locus YLR370C, strain arc18, stronger effect = lower value 1.01 | S. cerevisiae deletion strains, locus YLR371W, strain rom2, stronger effect = lower value 1.01 | S. cerevisiae deletion strains, locus YLR384C, strain iki3, stronger effect = lower value 1.01 | S. cerevisiae deletion strains, locus YLR418C, strain cdc73, stronger effect = lower value 1.01 | S. cerevisiae deletion strains, locus YML016C, strain PPZ1, stronger effect = lower value 1.01 | S. cerevisiae deletion strains, locus YML032C, strain rad52, stronger effect = lower value 0.985 | S. cerevisiae deletion strains, locus YML120C, strain ndi1, stronger effect = lower value 1.02 | S. cerevisiae deletion strains, locus YML124C, strain tub3, stronger effect = lower value 1.01 | S. cerevisiae deletion strains, locus YMR058W, strain fet3, stronger effect = lower value 1 | S. cerevisiae deletion strains, locus YMR078C, strain ctf18, stronger effect = lower value 0.999 | S. cerevisiae deletion strains, locus YMR125W, strain sto1, stronger effect = lower value 1.02 | S. cerevisiae deletion strains, locus YMR129W, stronger effect = lower value 1.01 | S. cerevisiae deletion strains, locus YMR205C, strain PFK2, stronger effect = lower value 1.03 | S. cerevisiae deletion strains, locus YMR223W, strain ubp8, stronger effect = lower value 1.02 | S. cerevisiae deletion strains, locus YMR231W, strain pep5, stronger effect = lower value 1.02 | S. cerevisiae deletion strains, locus YMR307W, strain GAS1, stronger effect = lower value 1.02 | S. cerevisiae deletion strains, locus YNL067W, strain RPL9B, stronger effect = lower value 0.988 | S. cerevisiae deletion strains, locus YNL071W, strain lat1, stronger effect = lower value 1.01 | S. cerevisiae deletion strains, locus YNL128W, strain TEP1, stronger effect = lower value 1.03 | S. cerevisiae deletion strains, locus YNL183C, strain NPR1, stronger effect = lower value 1 | S. cerevisiae deletion strains, locus YNL209W, strain ssb2, stronger effect = lower value 1.02 | S. cerevisiae deletion strains, locus YNL233W, strain BNI4, stronger effect = lower value 0.995 | S. cerevisiae deletion strains, locus YNL248C, strain rpa49, stronger effect = lower value 1.01 | S. cerevisiae deletion strains, locus YNL250W, strain rad50, stronger effect = lower value 1.02 | S. cerevisiae deletion strains, locus YNL271C, strain bni1, stronger effect = lower value 0.997 | S. cerevisiae deletion strains, locus YNL298W, strain CLA4, stronger effect = lower value 1 | S. cerevisiae deletion strains, locus YNL307C, strain MCK1, stronger effect = lower value 1.01 | S. cerevisiae deletion strains, locus YNL322C, strain KRE1 (second series), stronger effect = lower value 1.02 | S. cerevisiae deletion strains, locus YNL322C, strain KRE1, stronger effect = lower value 1 | S. cerevisiae deletion strains, locus YNR049C, strain mso1, stronger effect = lower value 1.01 | S. cerevisiae deletion strains, locus YNR052C, strain pop2, stronger effect = lower value 1 | S. cerevisiae deletion strains, locus YOL006C, strain TOP1, stronger effect = lower value 0.958 | S. cerevisiae deletion strains, locus YOL012C, strain htz1 1.02 | S. cerevisiae deletion strains, locus YOL147C, strain pex11, stronger effect = lower value 1.01 | S. cerevisiae deletion strains, locus YOR001W, strain rrp6, stronger effect = lower value 1.03 | S. cerevisiae deletion strains, locus YOR061W, strain CKA2, stronger effect = lower value 1.01 | S. cerevisiae deletion strains, locus YOR069W, strain VPS5, stronger effect = lower value 1.01 | S. cerevisiae deletion strains, locus YOR070C, strain gyp1, stronger effect = lower value 1.01 | S. cerevisiae deletion strains, locus YOR080W, strain dia2, stronger effect = lower value 1.02 | S. cerevisiae deletion strains, locus YOR083W, strain WHI5, stronger effect = lower value 1.02 | S. cerevisiae deletion strains, locus YOR106W, strain vam3, stronger effect = lower value 1.03 | S. cerevisiae deletion strains, locus YOR136W, strain idh2, stronger effect = lower value 0.994 | S. cerevisiae deletion strains, locus YOR144C, strain elg1, stronger effect = lower value 0.995 | S. cerevisiae deletion strains, locus YOR184W, strain ser1, stronger effect = lower value 0.998 | S. cerevisiae deletion strains, locus YOR231W, strain MKK1, stronger effect = lower value 1.03 | S. cerevisiae deletion strains, locus YOR265W, strain rbl2, stronger effect = lower value 1.01 | S. cerevisiae deletion strains, locus YOR270C, strain vph1, stronger effect = lower value 1.04 | S. cerevisiae deletion strains, locus YOR290C, strain snf2, stronger effect = lower value 1.01 | S. cerevisiae deletion strains, locus YOR316C, strain cot1, stronger effect = lower value 1.01 | S. cerevisiae deletion strains, locus YPL051W, strain arl3, stronger effect = lower value 1.02 | S. cerevisiae deletion strains, locus YPL078C, strain atp4, stronger effect = lower value 1.01 | S. cerevisiae deletion strains, locus YPL106C, strain sse1, stronger effect = lower value 1.05 | S. cerevisiae deletion strains, locus YPL240C, strain hsp82, stronger effect = lower value 1.01 | S. cerevisiae deletion strains, locus YPL241C, strain CIN2, stronger effect = lower value 1.01 | S. cerevisiae deletion strains, locus YPL256C, strain CLN2, stronger effect = lower value 1.02 | S. cerevisiae deletion strains, locus YPR119W, strain clb2, stronger effect = lower value 1.01 | S. cerevisiae deletion strains, locus YPR141C, strain kar3, stronger effect = lower value 0.998 | S. cerevisiae deletion strains, locus YPR163C, strain tif3, stronger effect = lower value 0.999 | S. cerevisiae deletion strains, locus YPR167C, strain met16, stronger effect = lower value 1 | S. cerevisiae deletion strains, strain wtn01, stronger effect = lower value 0.999 | S. cerevisiae strains, strain wild type, stronger effect = lower value 1.01
